The source made the active and inactive calls.
Key:
[1] = test system: Human papillomavirus type 1a protein E7 (residues 44-93); experiment: small molecules binding HPV E7 44-93 – biochemical, small-molecule microarray, residues 44-93, 635 nm fluorescence, primary screen (AID 1108); details: fluorescence 635 nm, higher = more signal;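 also: E7 fragment applied at 1 µg/mL in TBST for 1 h at 4 C; score combines spot fluorescence with its signal to noise ratio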
[2] = hepatitis C replication reporter changes, two-sided – Huh7 cells, luciferase reporter, HCV replication inhibitor project, primary screen (AID 1109); details: Huh7 HCV replicon luciferase reporter, 48 h; higher = more signal;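 also: huh7 hepatoma cells harbouring a luciferase neomycin HCV replicon reporter; luciferase luminescence as measure of HCV replicon replication; test concentration not given here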
[3] = biological target: Left-right determination factor 2 (Homo sapiens) (UniProt O00292); experiment: small molecules binding LEFTY2 protein – biochemical, small-molecule microarray, 635 nm fluorescence scan, primary screen (AID 1110); details: higher = more signal
[4] = biological target: Calmodulin-1 (Homo sapiens) (UniProt P0DP23); experiment: small molecules binding calmodulin-1 with EGTA – biochemical, small-molecule microarray, Cy5-labelled CALM1, profiling panel (AID 1111); details: Cy5-CALM1 binding fluorescence, higher = more signal;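 also: labelled calmodulin applied in Tris saline Tween buffer holding calcium plus EGTA and DTT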
[5] = biological target: Calmodulin-1 (Homo sapiens) (UniProt P0DP23); experiment: small molecules binding Ca-loaded calmodulin-1 – biochemical, small-molecule microarray, Cy5-labelled CALM1, plus calcium, artefact control for SMM control-protein annotation, profiling panel (AID 1112); details: Cy5-CALM1 binding fluorescence, higher = more signal;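 also: score merges spot fluorescence with signal to noise from triplicate slides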
[6] = probe aWnt5a binding to arrayed compounds – biochemical, biotinylated probe, 635/667 nm fluorescence, primary screen (AID 1113); details: small-molecule microarray, higher = more signal;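 also: score merges 667 nm fluorescence intensity with signal-to-noise per printed feature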
[7] = probe aShh binding to arrayed compounds – biochemical, biotinylated probe, 635/667 nm fluorescence, primary screen (AID 1114); details: small-molecule microarray, higher = more signal;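 also: probe is biotin-labelled aShh protein from a stem cell growth factor screen; measures binding of labelled protein to compounds printed on the slide; score merges feature fluorescence at 667 nm with signal-to-noise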
[8] = probe aNog binding to arrayed compounds – biochemical, biotinylated probe, 635/667 nm fluorescence, primary screen (AID 1115); details: small-molecule microarray, higher = more signal;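 also: probe is biotinylated aNog protein used at 0.15 µg/mL for 1 h at 4 C; z-score combines 667 nm fluorescence of each spot with its signal to noise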
[9] = biological target: Torsin-1A-interacting protein 1 (Homo sapiens) (UniProt Q5JTV8); experiment: compound microarray binding of lysate hLAP1 – cell lysate, small-molecule microarray, COS7 lysate, 635/667 nm fluorescence, primary screen (AID 1116); details: 635 nm fluorescence, higher = more signal
[10] = biological target: Alpha-bungarotoxin (Bungarus multicinctus) (UniProt P60615); experiment: compounds binding labelled alpha-BTX control protein – biochemical, small-molecule microarray, Alexa647 label, 635/667 nm fluorescence, artefact control for SMM control protein annotation, profiling panel (AID 1117); details: alpha-BTX-A647 binding fluorescence, higher = more signal
Albumin (Bos taurus) = Albumin (Bos taurus) (UniProt P02769); experiment: compounds binding labelled BSA control protein – biochemical, small-molecule microarray, Alexa647 label, 635/667 nm fluorescence, artefact control for SMM control protein annotation, profiling panel (AID 1118); details: BSA-A647 binding, fluorescence 635 nm, higher = more signal;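 also: score merges 667 nm emission intensity and signal-to-noise per printed compound spot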
[11] = probe aXIP binding to arrayed compounds – biochemical, NeuroSMM set, 635/667 nm fluorescence, primary screen (AID 1119); details: small-molecule microarray, higher = more signal, called active from +8 up or from −8 down;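 also: probe is the protein aXip251-270 applied at 1 µg/mL to compound-printed slides; binding of probe to printed compounds measured as 667 nm fluorescence plus signal to noise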
[12] = probe aNOTCH3 binding on compound microarray – biochemical, small-molecule microarray, 635/667 nm fluorescence, primary screen (AID 1120); details: higher = more signal;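 also: probe is a biotin-tagged antibody raised against NOTCH3 rather than NOTCH3 protein; score merges spot fluorescence near 667 nm with spot signal to noise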
[13] = probe aNOTCH2 binding on compound microarray – biochemical, small-molecule microarray, 635/667 nm fluorescence, primary screen (AID 1121); details: higher = more signal;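 also: score merges feature fluorescence read at 667 nm with its signal to noise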
[14] = biological target: Carbonic anhydrase 2 (Homo sapiens) (UniProt P00918); experiment: compounds binding carbonic anhydrase 2 – biochemical, small-molecule microarray, Alexa647-labelled CAII, profiling panel (AID 1122); details: CAII-A647 binding fluorescence, higher = more signal
[15] = COS7 lysate on small-molecule microarray, probe aHis, 635 nm (AID 1123); details: COS7 cell lysate, fluorescence, higher = more signal;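 also: z-score combines 667nm fluorescence intensity with signal-to-noise per printed compound spot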
[16] = probe aLAP1 signal on lysate-treated microarray – cell lysate, small-molecule microarray, COS7 lysate, primary screen (AID 1124); details: probe aLAP1, fluorescence, higher = more signal;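 also: lysate comes from COS7 cells expressing LAP1 and is applied at 0.3 µg/mL; score merges spot fluorescence near 667 nm with signal-to-noise over triplicate slides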
Sam68 (KHDRBS1) = experiment: compounds binding KHDRBS1 protein – biochemical, small-molecule microarray, 635 nm fluorescence, primary screen (AID 1125); details: higher = more signal;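 also: score merges 667 nm channel intensity with signal to noise over triplicate slides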
[17] = test system: Chordin-like protein 2 (CHRDL2); experiment: compounds binding chordin-like 2 – biochemical, small-molecule microarray, 635 nm fluorescence, primary screen (AID 1126); details: fluorescence 635 nm, higher = more signal;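 also: printed compound slides probed with Chrdl2 protein at 4 µg/mL for 1 h at 4 C; score merges 667 nm emission intensity with signal to noise over three replicate slides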
[18] = biological target: Concanavalin-A (Canavalia ensiformis) (UniProt P02866); experiment: compounds binding concanavalin A lectin – biochemical, small-molecule microarray, Alexa647 label, 635 nm, artefact control for SMM control protein annotation, primary screen (AID 1127); details: ConA-A647 binding fluorescence, higher = more signal;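 also: z combines 667 nm emission intensity with signal-to-noise across three replicate slides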
Sequence of Concanavalin-A (Canavalia ensiformis) (P02866 whole entry, looked up): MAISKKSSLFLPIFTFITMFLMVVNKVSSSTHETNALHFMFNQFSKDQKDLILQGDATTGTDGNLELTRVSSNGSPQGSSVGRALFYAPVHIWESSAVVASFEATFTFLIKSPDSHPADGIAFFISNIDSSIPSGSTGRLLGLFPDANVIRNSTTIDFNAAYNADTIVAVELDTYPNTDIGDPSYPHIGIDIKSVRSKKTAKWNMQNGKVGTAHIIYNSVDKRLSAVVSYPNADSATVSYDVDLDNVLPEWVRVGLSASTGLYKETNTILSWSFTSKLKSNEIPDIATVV

Sequence of Torsin-1A-interacting protein 1 (Homo sapiens) (Q5JTV8 whole entry, looked up): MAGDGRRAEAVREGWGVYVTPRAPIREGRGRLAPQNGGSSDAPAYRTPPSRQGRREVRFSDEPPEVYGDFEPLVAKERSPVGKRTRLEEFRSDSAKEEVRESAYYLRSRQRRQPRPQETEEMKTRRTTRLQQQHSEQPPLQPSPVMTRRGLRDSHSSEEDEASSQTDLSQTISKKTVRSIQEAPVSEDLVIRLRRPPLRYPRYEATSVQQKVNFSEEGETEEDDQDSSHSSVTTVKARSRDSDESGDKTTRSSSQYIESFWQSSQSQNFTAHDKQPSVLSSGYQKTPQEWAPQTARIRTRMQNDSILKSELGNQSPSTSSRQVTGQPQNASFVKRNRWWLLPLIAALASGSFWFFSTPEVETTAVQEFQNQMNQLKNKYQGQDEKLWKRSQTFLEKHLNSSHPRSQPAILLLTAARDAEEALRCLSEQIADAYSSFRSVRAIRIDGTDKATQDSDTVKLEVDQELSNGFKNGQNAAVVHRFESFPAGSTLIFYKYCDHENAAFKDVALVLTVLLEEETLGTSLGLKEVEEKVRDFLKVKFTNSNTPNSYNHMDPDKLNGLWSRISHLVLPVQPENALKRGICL
Sequence of Alpha-bungarotoxin (Bungarus multicinctus) (P60615 whole entry, looked up): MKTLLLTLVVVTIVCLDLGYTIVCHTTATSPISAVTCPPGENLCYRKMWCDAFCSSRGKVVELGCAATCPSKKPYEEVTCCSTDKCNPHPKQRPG
Sequence of Left-right determination factor 2 (Homo sapiens) (O00292 whole entry, looked up): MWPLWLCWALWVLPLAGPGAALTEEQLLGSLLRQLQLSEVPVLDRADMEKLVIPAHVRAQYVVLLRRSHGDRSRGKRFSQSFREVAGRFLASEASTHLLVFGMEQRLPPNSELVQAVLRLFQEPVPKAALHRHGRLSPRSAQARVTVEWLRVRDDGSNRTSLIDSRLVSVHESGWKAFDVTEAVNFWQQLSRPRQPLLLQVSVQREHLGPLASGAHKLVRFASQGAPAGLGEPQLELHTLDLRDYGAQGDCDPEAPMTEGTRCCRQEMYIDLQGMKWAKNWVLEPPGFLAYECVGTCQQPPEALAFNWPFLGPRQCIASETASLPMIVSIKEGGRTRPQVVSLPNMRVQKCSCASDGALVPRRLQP
Sequence of Albumin (Bos taurus) (P02769 whole entry, looked up): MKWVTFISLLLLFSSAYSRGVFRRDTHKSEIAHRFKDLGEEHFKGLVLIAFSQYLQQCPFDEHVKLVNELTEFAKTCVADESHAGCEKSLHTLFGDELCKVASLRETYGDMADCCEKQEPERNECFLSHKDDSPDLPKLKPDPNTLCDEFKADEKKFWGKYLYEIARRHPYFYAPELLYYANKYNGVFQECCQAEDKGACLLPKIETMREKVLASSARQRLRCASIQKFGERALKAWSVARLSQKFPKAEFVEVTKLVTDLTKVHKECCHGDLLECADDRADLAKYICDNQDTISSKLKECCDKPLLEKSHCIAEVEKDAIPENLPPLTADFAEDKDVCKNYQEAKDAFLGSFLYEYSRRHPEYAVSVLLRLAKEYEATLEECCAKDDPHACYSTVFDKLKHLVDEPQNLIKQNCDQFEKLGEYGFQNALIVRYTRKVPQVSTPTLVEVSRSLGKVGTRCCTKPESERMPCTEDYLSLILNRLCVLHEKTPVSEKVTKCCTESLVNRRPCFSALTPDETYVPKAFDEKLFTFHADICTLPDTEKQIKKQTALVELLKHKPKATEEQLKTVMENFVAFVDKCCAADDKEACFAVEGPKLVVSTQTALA

| Structure (SMILES) | composite z-score [1] | z-score [2] | composite z-score [3] | composite z-score [4] | composite z-score [5] | composite z-score [6] | composite z-score [7] | composite z-score [8] | composite z-score [9] | composite z-score [10] | composite z-score (Albumin (Bos taurus)) | composite Z-score [11] | composite z-score [12] | composite z-score [13] | composite z-score [14] | composite z-score [15] | composite z-score [16] | composite z-score (Sam68 (KHDRBS1)) | composite z-score [17] | composite z-score [18] |
| --- | --- | --- | --- | --- | --- | --- | --- | --- | --- | --- | --- | --- | --- | --- | --- | --- | --- | --- | --- | --- |
| CCOC(=O)C1=CC[C@@H](c2ccccc2)N(S(=O)(=O)c2ccc(C)cc2)[C@H]1c1ccccc1 | 1.1 | -0.667 | 0.0056 | 0.578 | 0.626 | 0.0037 | -0.138 | -0.0496 | 0.46 | 0.995 | 0.831 | -0.563 (inactive) | 0.107 | -0.0806 | 0.453 | 0.69 | -0.561 | 0.749 | -0.221 | 1.07 |
| COC(=O)C1=CC(CCCO)=CC(c2cccs2)N(C)C=C1C(=O)OC (stereo not given) | 0.0867 | -1.31 | -0.876 | 0.127 | 0.618 | -0.0981 | -0.165 | -0.0879 | 0.044 | 0.498 | 0.445 | 0.156 (inactive) | -0.0879 | -0.115 | 0.869 | 1.17 | -0.371 | -0.213 | -0.44 | 0.34 |
| CC(C)N1C(=O)C[C@@](C(=O)NC2CC2)(c2ccc([N+](=O)[O-])cc2)[C@H]1c1ccc(CO)cc1 | 1.3 | -1.2 | -1.15 | -0.673 | -0.606 | -0.0934 | -0.0709 | -0.566 | -0.315 | 0.181 | -1.1 | -0.239 (inactive) | -0.339 | -0.14 | 0.525 | 2.95 | 0.965 | -0.203 | -1.08 | -0.0039 |
| CCN(CC)c1ccc(N2CC=CC34O[C@@H]5/C=C\CCCOC(=O)C5[C@H]3C(=O)N(C(C)CO)[C@@H]4C2=O)cc1 (stereo not given in full) | -0.0836 | -0.261 | -0.469 | -0.479 | -0.619 | -0.0405 | 0.297 | 0.0073 | -0.421 | 1.04 | 0.288 | -0.463 (inactive) | -0.0647 | -0.0862 | 0.732 | 0.121 | 0.248 | 0.11 | 0.259 | -0.529 |
| C=C[C@@H](OC)[C@H](OC(=O)Nc1ccc(OC)cc1)c1ccc(O)c(F)c1 | 0.392 | 0.859 | -0.227 | -1.84 | -1.47 | -0.208 | 0.0796 | -0.834 | 0.302 | -0.839 | -0.715 | 0.656 (inactive) | -0.0581 | -0.2 | 0.268 | 1.93 | 0.117 | 0.21 | 0.746 | -0.728 |

From PubChem BioAssay
